Laboratory results from PubChem BioAssay (NCI).
About 79,000 compounds went through this panel and 15% of them were active in at least one assay; those are over-represented in the sample as a whole. Unmarked numbers belong to inactive results. Calls of active or inactive are those of the source. Cut-off read from the data, not from the text of the source: active = growth inhibition above about 70%; inactive = the rest. Where a SMILES comes first, the peptide text is derived from it. The star is where a group is joined. Cbz = O=C(OCc1ccccc1)*; OBn = c1ccc(CO*)cc1

Test: NCI Yeast Anticancer Drug Screen. Data for the mec2-1 strain (AID 157)
Settings: S. cerevisiae mec2-1 strain, hits give high values; at 50.0 µM unless noted
How it was run: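 Each compound was tested on mec2-1 yeast, a strain altered in DNA damage repair or cell cycle control. Growth inhibition is reported relative to vehicle.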

Compound	growth inhibition
c1ccc(C2(c3ccc(C4(c5ccccc5)Oc5ccccc5S4)[nH]3)Oc3ccccc3S2)cc1 (stereo not given)	-12.2%
COc1cccc(C#CC(=O)O)c1	-20.9%
Nc1nc(N)c(N=O)c(Nc2ccccc2)n1	6.9%
C=C1C(=O)OC2/C=C(\C)C(O)CCC(C)(O)CC(OC(=O)/C(C)=C/C)C12 (stereo not given)	-5.45%
NC(CSCCB(O)O)C(=O)O (stereo not given)	-15.2%
Cc1ccc2nc(Sc3c([N+](=O)[O-])ncn3C)[nH]c2c1	-16.4%
CC(=O)c1ccccc1NC=O	-10.2%
CNc1cc([N+](=O)[O-])ccc1Br	4.2%
CC(Cl)S(=O)(=O)c1ccccc1 (stereo not given)	-4.05%
CCC(C)C(NC(=O)C1CSC(C)(C)N1C=O)C(=O)OC1CCCCC1 (stereo not given)	-13.2%
O=C(NSN1CCOCC1)c1ccccc1	25.8%
Cc1cnc2ccccc2c1/C=C/c1ccc(N(C)C)cc1	-0.1%
Cn1c(=O)c(C(=O)Nc2nc(C34CC5CC(CC(C5)C3)C4)cs2)c(O)c2ccccc21	-28.6%
CCOC(=O)N1CCc2cc(OC)c(OC)cc2C1Cc1ccc(OC)c(OC)c1 (stereo not given)	-8.75%
CCC(SC(CC)(CC)C(=O)O)C(N)=O (stereo not given)	0.05%
CC(=O)OCC(O)CS(=O)c1ccc(C)cc1 (stereo not given)	2%
CC1(C)CC[C@]2(C(=O)O)CC[C@]3(C)C(=CC[C@@H]4[C@@]5(C)CC[C@H](OC6OC(CO)C(O)C(O)C6O)C(C)(C)[C@@H]5CC[C@]43C)[C@@H]2C1 (stereo not given in full)	74.8% (active)
O=C(NC1c2ccccc2Oc2ccccc21)OCCI	6.05%
COc1ccc(N=N/C(=N/NC(=O)c2cc(Cl)ccc2C(=O)c2ccccc2)c2ccc(N(CCC#N)CCC#N)cc2C)cc1	12.6%
N#CCN1CCc2ccccc2C1	-7.15%

Compound	growth inhibition
Cc1nc2c3c(ccc2[nH]c1=O)C(=O)c1ccccc1C3=O	11.6%
Cc1ccc(N2C(=O)C3CSCN3C2=O)cc1 (stereo not given)	19.8%
Cc1ccc(-c2ccc(C)cc2C(=O)O)c(C(=O)O)c1	1%
CC(CC(O)C(=O)O)CC(C)(C)C (stereo not given)	8.7%
N#Cc1sc2c(c1OC(=O)c1cccs1)c(=O)n(-c1ccccc1)c(=S)n2-c1ccccc1	10.4%
O=C(O)c1nc2ccccc2nc1C(=O)O	-7.65%
CC1(C)C2CCC3(C2)CS(=O)(=O)N2OC231 (stereo not given)	-35.9%
O=C(Cc1ccccc1)SC(=O)Cc1ccccc1	28.8%
COC(=O)c1cc(NC(=O)Nc2cccc(C(C)=O)c2)cc(C(=O)OC)c1	31.2%
COC(=O)C(Cc1ccc(O)cc1)NC(=O)C(CC(=O)OCc1ccccc1)NC(=O)OCc1ccccc1 (stereo not given) (Cbz-Asp(OBn)-Tyr-OMe; configuration not given here)	-5.95%
CC(=O)c1cccc(N=NN(C)C)c1	36.5%
COC(=O)C1Cc2c([nH]c3ccccc23)C=N1 (stereo not given)	31.2%
CC(C)c1cccc(C(C)C)c1NC(=O)N1CCCCC1	-16.2%
O=C(O)CC(O)(CC(=O)O)C(=O)O	17.9%
Nc1c(F)cc(I)cc1F	2.15%
CC(=O)OCCOCNC(=S)N/N=C(\C)c1ccco1	-8.3%
c1ccc2c(c1)Cc1cc3ccccc3cc1C2	-44.9%
CN(C)c1cccc2c(S(=O)(=O)NCCCNCCN)cccc12	-18.4%
O=C(O)c1ccc(NCC(O)COc2ccc([N+](=O)[O-])cc2)cc1 (stereo not given)	4.85%
CCCCCCCCN1C(=O)CCC1=O	-19.4%

Test: NCI Yeast Anticancer Drug Screen. Data for the sgs1 mgt1 strain (AID 161);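 note: 0% = growth of cultures given vehicle only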
Settings: S. cerevisiae sgs1 mgt1 strain, hits give high values; at 50.0 µM unless noted
How it was run: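 Test agents were incubated with a DNA-repair-mutant yeast strain. Growth was then read and compared against vehicle-treated controls.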

Compound	growth inhibition
c1ccc(C2(c3ccc(C4(c5ccccc5)Oc5ccccc5S4)[nH]3)Oc3ccccc3S2)cc1 (stereo not given)	-4.4%
COc1cccc(C#CC(=O)O)c1	-18.9%
Nc1nc(N)c(N=O)c(Nc2ccccc2)n1	-8.35%
C=C1C(=O)OC2/C=C(\C)C(O)CCC(C)(O)CC(OC(=O)/C(C)=C/C)C12 (stereo not given)	-3.1%
NC(CSCCB(O)O)C(=O)O (stereo not given)	-6.5%
Cc1ccc2nc(Sc3c([N+](=O)[O-])ncn3C)[nH]c2c1	-18.2%
CC(=O)c1ccccc1NC=O	-12.1%
CNc1cc([N+](=O)[O-])ccc1Br	-1.1%
CC(Cl)S(=O)(=O)c1ccccc1 (stereo not given)	-17.9%
CCC(C)C(NC(=O)C1CSC(C)(C)N1C=O)C(=O)OC1CCCCC1 (stereo not given)	19.1%
O=C(NSN1CCOCC1)c1ccccc1	30%
Cc1cnc2ccccc2c1/C=C/c1ccc(N(C)C)cc1	1.55%
Cn1c(=O)c(C(=O)Nc2nc(C34CC5CC(CC(C5)C3)C4)cs2)c(O)c2ccccc21	-5.7%
CCOC(=O)N1CCc2cc(OC)c(OC)cc2C1Cc1ccc(OC)c(OC)c1 (stereo not given)	-7.7%
CCC(SC(CC)(CC)C(=O)O)C(N)=O (stereo not given)	-8.15%
CC(=O)OCC(O)CS(=O)c1ccc(C)cc1 (stereo not given)	0.4%
CC1(C)CC[C@]2(C(=O)O)CC[C@]3(C)C(=CC[C@@H]4[C@@]5(C)CC[C@H](OC6OC(CO)C(O)C(O)C6O)C(C)(C)[C@@H]5CC[C@]43C)[C@@H]2C1 (stereo not given in full)	47.9%
O=C(NC1c2ccccc2Oc2ccccc21)OCCI	37.6%
COc1ccc(N=N/C(=N/NC(=O)c2cc(Cl)ccc2C(=O)c2ccccc2)c2ccc(N(CCC#N)CCC#N)cc2C)cc1	-32.9%
N#CCN1CCc2ccccc2C1	-6.65%

Compound	growth inhibition
Cc1nc2c3c(ccc2[nH]c1=O)C(=O)c1ccccc1C3=O	17.7%
Cc1ccc(N2C(=O)C3CSCN3C2=O)cc1 (stereo not given)	6.85%
Cc1ccc(-c2ccc(C)cc2C(=O)O)c(C(=O)O)c1	4%
CC(CC(O)C(=O)O)CC(C)(C)C (stereo not given)	-7.15%
N#Cc1sc2c(c1OC(=O)c1cccs1)c(=O)n(-c1ccccc1)c(=S)n2-c1ccccc1	17.2%
O=C(O)c1nc2ccccc2nc1C(=O)O	-13.4%
CC1(C)C2CCC3(C2)CS(=O)(=O)N2OC231 (stereo not given)	-31.1%
O=C(Cc1ccccc1)SC(=O)Cc1ccccc1	18.6%
COC(=O)c1cc(NC(=O)Nc2cccc(C(C)=O)c2)cc(C(=O)OC)c1	25.6%
COC(=O)C(Cc1ccc(O)cc1)NC(=O)C(CC(=O)OCc1ccccc1)NC(=O)OCc1ccccc1 (stereo not given) (Cbz-Asp(OBn)-Tyr-OMe; configuration not given here)	-0.7%
CC(=O)c1cccc(N=NN(C)C)c1	58%
COC(=O)C1Cc2c([nH]c3ccccc23)C=N1 (stereo not given)	55%
CC(C)c1cccc(C(C)C)c1NC(=O)N1CCCCC1	0.05%
O=C(O)CC(O)(CC(=O)O)C(=O)O	-19.6%
Nc1c(F)cc(I)cc1F	-2.2%
CC(=O)OCCOCNC(=S)N/N=C(\C)c1ccco1	3.4%
c1ccc2c(c1)Cc1cc3ccccc3cc1C2	-29.5%
CN(C)c1cccc2c(S(=O)(=O)NCCCNCCN)cccc12	-20.9%
O=C(O)c1ccc(NCC(O)COc2ccc([N+](=O)[O-])cc2)cc1 (stereo not given)	-2.8%
CCCCCCCCN1C(=O)CCC1=O	-6.3%
